Records with an inconclusive call do not appear. Activity calls are given as the source filed them. Calls come from the whole dose curve; as a rule, active = well fitted cell-killing curve with a large enough effect; inconclusive = small, poorly fitted or top-dose-only effect; inactive = flat fitted curve, though single readings scatter.
Assay: Cell Viability - LYMP2-026 (AID 989);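 note: cells exposed to compound for 24 h at 37 °C; nearly all actives have a fitted effect of over 50% in size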
Conditions: LYMP2-026 lymphoblastoid cell viability, qHTS; series mostly up to 92.2 µM
From the text: NIH Chemical Genomics Center [NCGC]
NIH Molecular Libraries Screening Centers Network [MLSCN]
National Institutes of Environmental Health Sciences [NIEHS]
National Toxicology Program [NTP]
We have developed a 1536-well cell-based assay for quantitative high throughput screening (qHTS) against a number of cell lines to determine in vitro cytotoxicity of small molecules. This particular assay uses a human lymphoblastoid cell line (LYMP2-026) purchased from Coriell Institute for Medical Research.
NCGC Assay Protocol Summary:
The CellTiter-Glo luminescent cell viability assay (Promega) is a homogeneous method to measure the number of viable cells in culture. The end point readout of this assay is based on quantitation of intracellular ATP, an indicator of metabolic activity, using the luciferase reaction. Luciferase catalyzes the oxidation of beetle Luciferin to oxyluciferin and light in the presence of ATP. The luminescent signal is proportional to amount of ATP present.
Using the CellTiter-Glo luminescent cell viability assay, the amount of cellular ATP was measured in the lymphoblastoid cell line with complete culture medium following compound treatment for 24 hours. The assay was performed in opaque white Kalypsys 1536-well plates. In the screen, tetraoctylammonium bromide was used as positive control. Library compounds were measured for their ability to cause acute toxicity in the cell line, as reflected by a decrease in intracellular ATP levels, in a concentration-dependent manner. […] AC50 values were determined from concentration-response data modeled with the standard Hill equation.
qHTS protocol for CellTiter Glo lymphoblastoid cellular assay
[Step] [Parameter] [Value] [Description]
1. Reagent; 5 uL; 2500 lymphoblastoid cells/well
2. Time; 5 hr; 37 C incubation
4. Controls; 23 nL; Tetraoctylammonium bromide 6.4pM to 92 uM
5. Time; 24 hr; 37 C incubation
6. Reagent; 5 uL; CellTiter Glo reagent
7. Time; 30 min; Room Temperature
8. Detection; Luminescence; Viewlux plate reader
Keywords: cell viability, cytotoxicity, lymphoblastoid cell line, luminescence, NTPHTS, NTPHTS_NCGC, NIEHS, DSSTox, MLSMR, MLSCN, NIH Roadmap, qHTS, NCGC
With `C1CCOC1` the outcome was “inactive”. With `Cc1ccc(C)c(O)c1` the outcome was “inactive”. With `COc1ccccc1[N+](=O)[O-]` the outcome was “inactive”. In the case of `Cc1ccccc1C(=O)O`, the outcome is reported as “inactive”. For `O=C(Cl)c1c(Cl)cccc1Cl`, the outcome was “inactive”. For `Cc1ccccc1C(N)=O`, the outcome was “inactive”. With `Cc1ccc(C)c(N)c1` the outcome was “inactive”. With `CCCCN(CCO)CCCC` the outcome was “inactive”. For `CC(=O)c1ccccc1[N+](=O)[O-]`, the outcome was “inactive”. For `C=C(C)C(=O)OCC(C)O` (stereo not given), the outcome was “inactive”. In the case of `CCC=O`, the outcome is reported as “inactive”. With `Cc1ccc(Br)cc1` the outcome was “inactive”. For `Cc1ccc2c(c1[N+](=O)[O-])C(=O)c1ccccc1C2=O`, the outcome was “inactive”. With `CC1CCC2CC1C2(C)C` (stereo not given) the outcome was “inactive”. In the case of `C=CCOC(=O)COCCC(C)C`, the outcome is reported as “inactive”. In the case of `Cc1cccc(C)c1O`, the outcome is reported as “inactive”. In the case of `Clc1cc(Cl)cc(Cl)c1`, the outcome is reported as “inactive”. With `Nc1cccc(N)c1` the outcome was “inactive”. With `Oc1c(Cl)ccc(Cl)c1Cl` the outcome was “inactive”. In the case of `CCOc1ccccc1N`, the outcome is reported as “inactive”. For `CCOc1cc(OCC)c(C(C)=O)cc1OCC`, the outcome was “inactive”. For `ICCc1ccccc1`, the outcome was “inactive”. In the case of `NC(N)=S`, the outcome is reported as “inactive”. In the case of `O=C(O)c1cccc([N+](=O)[O-])c1`, the outcome is reported as “inactive”. For `CCOc1cccc(N)c1`, the outcome was “inactive”. In the case of `O=Cc1ccc(CO)o1`, the outcome is reported as “inactive”. In the case of `Nc1cc(S(=O)(=O)O)ccc1O`, the outcome is reported as “inactive”. With `Cc1ccc(C)c([N+](=O)[O-])c1` the outcome was “inactive”. For `O=Cc1ccc(Cl)cc1`, the outcome was “inactive”. For `Cc1cccc(C(=O)O)c1[N+](=O)[O-]`, the outcome was “inactive”. For `CCCCCCCCC`, the outcome was “inactive”. In the case of `NC(=O)NC(N)=O`, the outcome is reported as “inactive”. For `CSCCC=O`, the outcome was “inactive”. With `CCCCC(=O)N(C)C` the outcome was “inactive”. In the case of `O=[N+]([O-])c1ccc(Cl)cc1Cl`, the outcome is reported as “inactive”. In the case of `O=C1CCC(=O)O1`, the outcome is reported as “inactive”. For `Cc1cccc(C)c1`, the outcome was “inactive”. In the case of `C=Cc1ccccc1C=C`, the outcome is reported as “inactive”. In the case of `C=CCCCCCCC=C`, the outcome is reported as “inactive”. For `OC1CCCC1`, the outcome was “inactive”.

Reference: PubChem BioAssay (NCATS)
